Source: PubChem BioAssay AID1159580 (chemical genetic matrix, 2015)
Among all 5,500 compounds or so, about 2,000 (36%) were called active. Inconclusive results (about 18%) are left out. No stated cut-off is given here; in the data, active means normalized growth mostly below about 0.91 (no sharp cut-off); inconclusive means no clear call, values can overlap the other calls; inactive means mostly above about 0.92. This is one part of the list.

Assay: chemical genetic growth profiling, strain panel (AID 1159580);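 further: tested at 20 µM; growth read once vehicle control cultures reached saturation at 30 °C; 1 = growth at the plate median or of vehicle wells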
Settings: growth OD

Measured: normalized growth

O=c1cc(-c2cc(O)c(O)c(O)c2)oc2cc(O)cc(O)c12
inactive: S. cerevisiae deletion strains, locus YJR075W, strain HOC1, stronger effect = lower value 1.02 | S. cerevisiae deletion strains, locus YKL009W, strain mrt4, stronger effect = lower value 0.99 | S. cerevisiae deletion strains, locus YKL068W, stronger effect = lower value 0.962 | S. cerevisiae deletion strains, locus YKL085W, strain MDH1 (second series), stronger effect = lower value 0.996 | S. cerevisiae deletion strains, locus YKL085W, strain MDH1, stronger effect = lower value 0.996 | S. cerevisiae deletion strains, locus YKL160W, strain elf1, stronger effect = lower value 0.934 | S. cerevisiae deletion strains, locus YKL190W, strain CNB1, stronger effect = lower value 0.992 | S. cerevisiae deletion strains, locus YKR001C, strain vps1, stronger effect = lower value 0.986 | S. cerevisiae deletion strains, locus YKR026C, strain gcn3, stronger effect = lower value 1.01 | S. cerevisiae deletion strains, locus YKR091W, strain srl3, stronger effect = lower value 1.01 | S. cerevisiae deletion strains, locus YLL001W, strain dnm1, stronger effect = lower value 0.961 | S. cerevisiae deletion strains, locus YLL026W, stronger effect = lower value 1.01 | S. cerevisiae deletion strains, locus YLL041C, strain sdh2, stronger effect = lower value 1 | S. cerevisiae deletion strains, locus YLR027C, strain aat2, stronger effect = lower value 0.974 | S. cerevisiae deletion strains, locus YLR039C, strain RIC1, stronger effect = lower value 0.966 | S. cerevisiae deletion strains, locus YLR058C, strain SHM2, stronger effect = lower value 0.999 | S. cerevisiae deletion strains, locus YLR102C, strain apc9, stronger effect = lower value 0.995 | S. cerevisiae deletion strains, locus YLR113W, strain HOG1, stronger effect = lower value 0.998 | S. cerevisiae deletion strains, locus YLR221C, strain rsa3, stronger effect = lower value 0.928 | S. cerevisiae deletion strains, locus YLR258W, strain gsy2, stronger effect = lower value 0.967 | S. cerevisiae deletion strains, locus YLR262C, strain YPT6 (second series), stronger effect = lower value 0.905 | S. cerevisiae deletion strains, locus YLR262C, strain YPT6, stronger effect = lower value 1.05 | S. cerevisiae deletion strains, locus YLR268W, strain sec22, stronger effect = lower value 0.976 | S. cerevisiae deletion strains, locus YLR320W, strain mms22, stronger effect = lower value 0.897 | S. cerevisiae deletion strains, locus YLR330W, strain CHS5, stronger effect = lower value 0.994 | S. cerevisiae deletion strains, locus YLR342W, strain FKS1 (second series), stronger effect = lower value 0.986 | S. cerevisiae deletion strains, locus YLR342W, strain FKS1, stronger effect = lower value 0.964 | S. cerevisiae deletion strains, locus YLR357W, strain rsc2, stronger effect = lower value 0.856 | S. cerevisiae deletion strains, locus YLR370C, strain arc18, stronger effect = lower value 0.924 | S. cerevisiae deletion strains, locus YLR371W, strain rom2, stronger effect = lower value 0.985 | S. cerevisiae deletion strains, locus YLR384C, strain iki3, stronger effect = lower value 0.993 | S. cerevisiae deletion strains, locus YLR418C, strain cdc73, stronger effect = lower value 1.02 | S. cerevisiae deletion strains, locus YML016C, strain PPZ1, stronger effect = lower value 0.994 | S. cerevisiae deletion strains, locus YML032C, strain rad52, stronger effect = lower value 0.999 | S. cerevisiae deletion strains, locus YML120C, strain ndi1, stronger effect = lower value 0.948 | S. cerevisiae deletion strains, locus YML124C, strain tub3, stronger effect = lower value 0.998 | S. cerevisiae deletion strains, locus YMR058W, strain fet3, stronger effect = lower value 0.941 | S. cerevisiae deletion strains, locus YMR078C, strain ctf18, stronger effect = lower value 0.998 | S. cerevisiae deletion strains, locus YMR125W, strain sto1, stronger effect = lower value 1.03 | S. cerevisiae deletion strains, locus YMR129W, stronger effect = lower value 1.01 | S. cerevisiae deletion strains, locus YMR205C, strain PFK2, stronger effect = lower value 0.961 | S. cerevisiae deletion strains, locus YMR223W, strain ubp8, stronger effect = lower value 0.964 | S. cerevisiae deletion strains, locus YMR231W, strain pep5, stronger effect = lower value 1 | S. cerevisiae deletion strains, locus YMR263W, strain SAP30, stronger effect = lower value 0.999 | S. cerevisiae deletion strains, locus YMR307W, strain GAS1, stronger effect = lower value 1.09 | S. cerevisiae deletion strains, locus YNL067W, strain RPL9B, stronger effect = lower value 1.01 | S. cerevisiae deletion strains, locus YNL071W, strain lat1, stronger effect = lower value 0.979 | S. cerevisiae deletion strains, locus YNL128W, strain TEP1, stronger effect = lower value 0.953 | S. cerevisiae deletion strains, locus YNL183C, strain NPR1, stronger effect = lower value 0.966 | S. cerevisiae deletion strains, locus YNL233W, strain BNI4, stronger effect = lower value 1.01 | S. cerevisiae deletion strains, locus YNL248C, strain rpa49, stronger effect = lower value 1.02 | S. cerevisiae deletion strains, locus YNL250W, strain rad50, stronger effect = lower value 0.966 | S. cerevisiae deletion strains, locus YNL271C, strain bni1, stronger effect = lower value 0.978 | S. cerevisiae deletion strains, locus YNL298W, strain CLA4, stronger effect = lower value 0.985 | S. cerevisiae deletion strains, locus YNL307C, strain MCK1, stronger effect = lower value 1.01 | S. cerevisiae deletion strains, locus YNL322C, strain KRE1 (second series), stronger effect = lower value 0.991 | S. cerevisiae deletion strains, locus YNR049C, strain mso1, stronger effect = lower value 1.01 | S. cerevisiae deletion strains, locus YNR052C, strain pop2, stronger effect = lower value 0.999 | S. cerevisiae deletion strains, locus YOL006C, strain TOP1, stronger effect = lower value 1.08 | S. cerevisiae deletion strains, locus YOL012C, strain htz1 0.547 | S. cerevisiae deletion strains, locus YOL147C, strain pex11, stronger effect = lower value 1.01 | S. cerevisiae deletion strains, locus YOR001W, strain rrp6, stronger effect = lower value 0.987 | S. cerevisiae deletion strains, locus YOR061W, strain CKA2, stronger effect = lower value 0.997 | S. cerevisiae deletion strains, locus YOR069W, strain VPS5, stronger effect = lower value 1 | S. cerevisiae deletion strains, locus YOR070C, strain gyp1, stronger effect = lower value 0.962 | S. cerevisiae deletion strains, locus YOR080W, strain dia2, stronger effect = lower value 0.993 | S. cerevisiae deletion strains, locus YOR083W, strain WHI5, stronger effect = lower value 0.916 | S. cerevisiae deletion strains, locus YOR106W, strain vam3, stronger effect = lower value 0.926 | S. cerevisiae deletion strains, locus YOR136W, strain idh2, stronger effect = lower value 0.995 | S. cerevisiae deletion strains, locus YOR144C, strain elg1, stronger effect = lower value 1.01 | S. cerevisiae deletion strains, locus YOR184W, strain ser1, stronger effect = lower value 1.01 | S. cerevisiae deletion strains, locus YOR231W, strain MKK1, stronger effect = lower value 1.04 | S. cerevisiae deletion strains, locus YOR265W, strain rbl2, stronger effect = lower value 0.99 | S. cerevisiae deletion strains, locus YOR270C, strain vph1, stronger effect = lower value 0.888 | S. cerevisiae deletion strains, locus YOR290C, strain snf2, stronger effect = lower value 0.942 | S. cerevisiae deletion strains, locus YOR316C, strain cot1, stronger effect = lower value 0.987 | S. cerevisiae deletion strains, locus YPL051W, strain arl3, stronger effect = lower value 0.931 | S. cerevisiae deletion strains, locus YPL055C, strain LGE1, stronger effect = lower value 1.03 | S. cerevisiae deletion strains, locus YPL078C, strain atp4, stronger effect = lower value 0.98 | S. cerevisiae deletion strains, locus YPL106C, strain sse1, stronger effect = lower value 0.929 | S. cerevisiae deletion strains, locus YPL240C, strain hsp82, stronger effect = lower value 1.01 | S. cerevisiae deletion strains, locus YPL256C, strain CLN2, stronger effect = lower value 1.06 | S. cerevisiae deletion strains, locus YPR119W, strain clb2, stronger effect = lower value 1.01 | S. cerevisiae deletion strains, locus YPR141C, strain kar3, stronger effect = lower value 0.971 | S. cerevisiae deletion strains, locus YPR163C, strain tif3, stronger effect = lower value 0.988 | S. cerevisiae deletion strains, locus YPR167C, strain met16, stronger effect = lower value 1.01 | S. cerevisiae deletion strains, strain wtn01, stronger effect = lower value 1 | S. cerevisiae strains, strain wild type, stronger effect = lower value 0.996
active: S. cerevisiae deletion strains, locus YNL209W, strain ssb2, stronger effect = lower value 0.875
